Test results: PubChem BioAssay (NCI)
This is part of a sample that, as a whole, favours compounds with a hit. Of some 83,000 tested, about 20% had one in any assay.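 In brief: 96-well plates, 48 h treatment, single concentration, percent growth endpoint.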 A number with no mark means an inactive call. The source made the active and inactive calls. The calls were made as follows: active = growth percent below 10; inactive = the rest.

Assays:
Test in all cases: NCI-60 one-dose screen, 48 h (100 = growth as untreated, 0 = no growth, -100 = all killed)
Details in all cases: 10 µM unless noted
[1] = tested on: SK-MEL-2 melanoma
[2] = tested on: EKVX NSCLC
[3] = tested on: SN12C renal
[4] = tested on: UO-31 renal
[5] = tested on: TK-10 renal
[6] = tested on: ACHN renal
[7] = tested on: CAKI-1 renal
[8] = tested on: A498 renal
[9] = tested on: CCRF-CEM leukemia
[10] = tested on: MOLT-4 leukemia
[11] = tested on: SR leukemia
[12] = tested on: RPMI-8226 leukemia
[13] = tested on: OVCAR-8 ovarian
[14] = tested on: OVCAR-5 ovarian
[15] = tested on: OVCAR-4 ovarian
[16] = tested on: SK-OV-3 ovarian
[17] = tested on: IGROV1 ovarian
[18] = tested on: OVCAR-3 ovarian
[19] = tested on: HS 578T breast
[20] = tested on: NCI/ADR-RES ovarian

O=S(=O)(NCCNc1nccc(-c2c(-c3ccc(F)c(O)c3)nc3sccn23)n1)c1ccccc1
growth [1]: 12.7% | growth [2]: 101% | growth [3]: 64.1% | growth [4]: 49.9% | growth [5]: 138% | growth [6]: 57.5% | growth [7]: 54.6% | growth [8]: 109% | growth [9]: 37.2% | growth [10]: 52.8% | growth [11]: 35.8% | growth [12]: 41% | growth [13]: 67.6% | growth [14]: 115% | growth [15]: 92.8% | growth [16]: 85.9% | growth [17]: 68.9% | growth [18]: 81.6% | growth [19]: 82.1% | growth [20]: 106%

N/C(=N\N=C\c1cc2ccccc2[nH]1)N/N=C/c1cc2ccccc2[nH]1
growth [1]: 100% | growth [2]: 79.7% | growth [3]: 89.9% | growth [4]: 74.1% | growth [5]: 116% | growth [6]: 109% | growth [7]: 87.3% | growth [8]: 95.6% | growth [9]: 84.4% | growth [10]: 84.6% | growth [11]: 6.87% (active) | growth [12]: 88.2% | growth [13]: 97.4% | growth [14]: 109% | growth [15]: 83% | growth [16]: 88.6% | growth [17]: 64.4% | growth [18]: 93.9% | growth [19]: 90.3% | growth [20]: 100%

Clc1ccc(N2N=C(c3cccc(Nc4ccncc4)c3)CC2c2ccc(Br)cc2)cc1 (stereo unspecified)
growth [1]: 94.7% | growth [2]: 77.9% | growth [3]: 54.3% | growth [4]: 43.2% | growth [5]: 62.3% | growth [6]: 2.34% (active) | growth [7]: 27.3% | growth [8]: 71.6% | growth [9]: 3.27% (active) | growth [10]: -0.295% (active) | growth [11]: 1.87% (active) | growth [12]: -2.67% (active) | growth [13]: -18.7% (active) | growth [14]: 77.8% | growth [15]: 0.0501% (active) | growth [16]: 85.7% | growth [17]: 3.01% (active) | growth [18]: 37.7% | growth [19]: 60.5% | growth [20]: 39.6%

Cn1c(COC(=O)NCCN2CCOCC2)nc2c(N3CCOCC3)nc(-c3ccccc3)nc21
growth [1]: -59.8% (active) | growth [2]: -62.6% (active) | growth [3]: -81.2% (active) | growth [4]: -100% (active) | growth [5]: -78.8% (active) | growth [6]: -100% (active) | growth [7]: -94.8% (active) | growth [8]: 30.7% | growth [9]: -10.9% (active) | growth [10]: -16.2% (active) | growth [11]: -5.83% (active) | growth [12]: -26.2% (active) | growth [13]: 7.67% (active) | growth [14]: -86.6% (active) | growth [15]: -61.1% (active) | growth [16]: 77.7% | growth [17]: -93.3% (active) | growth [18]: -86.5% (active) | growth [19]: -35% (active) | growth [20]: -12.7% (active)

CC(C)(C)OC(=O)N1C/C(=C\c2ccoc2)C(=O)/C(=C/c2ccoc2)C1
growth [1]: 96.4% | growth [2]: 102% | growth [3]: 97.8% | growth [4]: 74.2% | growth [5]: 94.8% | growth [6]: 99.6% | growth [7]: 82.5% | growth [8]: 74.1% | growth [9]: 16.5% | growth [10]: 76.1% | growth [11]: -8.41% (active) | growth [12]: -23% (active) | growth [13]: 101% | growth [14]: 97% | growth [15]: 100% | growth [16]: 99.5% | growth [17]: 95.6% | growth [18]: 106% | growth [19]: 90.6% | growth [20]: 97.6%

O=C(O)CCCCCCCCCCCCCCC(=O)O
growth [1]: 103% | growth [2]: 106% | growth [3]: 93.8% | growth [4]: 99.8% | growth [5]: 90.4% | growth [6]: 107% | growth [7]: 103% | growth [8]: 76.9% | growth [9]: 96.1% | growth [10]: 103% | growth [11]: 101% | growth [12]: 93.8% | growth [13]: 97.2% | growth [14]: 109% | growth [15]: 120% | growth [16]: 102% | growth [17]: 100% | growth [18]: 101% | growth [20]: 103%

CC(=O)N1N=C(c2cccc(Nc3ccncc3)c2)CC1c1ccccc1 (stereo unspecified)
growth [1]: 100% | growth [2]: 83.9% | growth [3]: 81.7% | growth [4]: 80.6% | growth [5]: 99.5% | growth [6]: 94.6% | growth [7]: 77.2% | growth [8]: 70% | growth [9]: 84.1% | growth [10]: 81.4% | growth [11]: 58.3% | growth [12]: 76.2% | growth [13]: 88.9% | growth [14]: 90.1% | growth [15]: 89.7% | growth [16]: 84.2% | growth [17]: 96% | growth [18]: 91.7% | growth [19]: 83.4% | growth [20]: 91.9%

CC[N+](CC)(CCCC(C)[N+]1(Cc2ccccc2)C(C)=CC=C1C)Cc1ccccc1 (stereo unspecified)
growth [1]: 102% | growth [2]: 78.1% | growth [3]: 85.1% | growth [4]: 91.2% | growth [5]: 93.8% | growth [6]: 100% | growth [7]: 101% | growth [8]: 87.5% | growth [9]: 74.1% | growth [10]: 84% | growth [11]: 90.1% | growth [12]: 33.6% | growth [13]: 101% | growth [14]: 88.1% | growth [15]: 62.1% | growth [16]: 101% | growth [17]: 62.4% | growth [18]: 64% | growth [20]: 97.7%

COc1ccc(NC(=O)c2sc3nc(C)c(C(=O)CCc4cccc(OC)c4)cc3c2N)cc1
growth [1]: 53.2% | growth [2]: 82.8% | growth [3]: 73% | growth [4]: 51% | growth [5]: 85.4% | growth [6]: 95.2% | growth [7]: 71% | growth [8]: 19.2% | growth [9]: 65.4% | growth [10]: 48.1% | growth [11]: 20.4% | growth [12]: 45.7% | growth [13]: 90.9% | growth [14]: 68.9% | growth [15]: 76.5% | growth [16]: 70.5% | growth [17]: 75.8% | growth [18]: 26.1% | growth [19]: 82% | growth [20]: 61.3%

O=C1CCCCCCCCC(O)C(O)CCCC(c2cccs2)O1 (stereo unspecified)
growth [1]: 120% | growth [2]: 82.2% | growth [3]: 106% | growth [4]: 75.2% | growth [5]: 115% | growth [6]: 94.8% | growth [7]: 93.9% | growth [8]: 102% | growth [9]: 47.4% | growth [10]: 31% | growth [11]: -12.3% (active) | growth [12]: 87.1% | growth [13]: 99% | growth [14]: 95.3% | growth [15]: 78.8% | growth [16]: 82.1% | growth [17]: 97.8% | growth [18]: 102% | growth [19]: 103% | growth [20]: 91.1%

COc1cc(/C=N/NC(=O)c2ccccc2Nc2cccc(C(F)(F)F)c2)ccc1O
growth [1]: 136% | growth [2]: 79.5% | growth [3]: 96.5% | growth [4]: 74.8% | growth [5]: 126% | growth [6]: 103% | growth [7]: 116% | growth [8]: 76.9% | growth [9]: -41.6% (active) | growth [10]: -76.2% (active) | growth [11]: -66.4% (active) | growth [12]: 78.3% | growth [13]: 93.9% | growth [14]: 89.2% | growth [15]: 50% | growth [16]: 69.6% | growth [17]: 111% | growth [19]: 106% | growth [20]: 75.4%

COc1ccc(C(=O)c2cc3c(N)c(C(=O)Nc4ccc(Cl)cc4)sc3nc2C)cc1
growth [1]: 68.5% | growth [2]: 86.1% | growth [3]: 89.9% | growth [4]: 79% | growth [5]: 82% | growth [6]: 74.7% | growth [7]: 66.3% | growth [8]: 59.9% | growth [9]: 73.9% | growth [10]: 82.6% | growth [11]: 36.4% | growth [12]: 74.6% | growth [13]: 50.2% | growth [14]: 86.7% | growth [15]: 21.5% | growth [16]: 73.5% | growth [17]: 90.6% | growth [18]: 73.3% | growth [19]: 60.3% | growth [20]: 75.3%

O=S(=O)(NCCCNc1nccc(-c2c(-c3ccc(F)c(O)c3)nc3sccn23)n1)c1ccc(F)cc1
growth [1]: -29.9% (active) | growth [2]: 30.6% | growth [3]: 4.8% (active) | growth [4]: -1.81% (active) | growth [5]: 27.6% | growth [6]: 6.06% (active) | growth [7]: 8.16% (active) | growth [8]: -10.9% (active) | growth [9]: -13.2% (active) | growth [10]: -3.88% (active) | growth [11]: -7.44% (active) | growth [12]: -47.7% (active) | growth [13]: -11.9% (active) | growth [14]: 24.4% | growth [15]: 3.86% (active) | growth [16]: 17.9% | growth [17]: 0.863% (active) | growth [19]: 3.15% (active) | growth [20]: 48.2%

COc1cc(-c2nc3occn3c2-c2ccnc(NCCNS(=O)(=O)c3ccc(Cl)cc3)n2)ccc1F
growth [1]: 71.9% | growth [2]: 78.1% | growth [3]: 71.5% | growth [4]: 36.4% | growth [5]: 89% | growth [6]: 77.7% | growth [7]: 60.9% | growth [8]: 62.3% | growth [9]: 60.9% | growth [10]: 54% | growth [11]: 71.9% | growth [12]: 48.8% | growth [13]: 85.4% | growth [14]: 118% | growth [15]: 78.6% | growth [16]: 67.3% | growth [17]: 64.6% | growth [18]: 114% | growth [19]: 77.8% | growth [20]: 82.2%

COc1ccc(-c2nc(N/N=C/c3cccc(Br)c3)nc(N3CCOCC3)c2C#N)cc1
growth [1]: 80.1% | growth [2]: 90.2% | growth [3]: 89.4% | growth [4]: 43.5% | growth [5]: 90.8% | growth [6]: 54.6% | growth [7]: 59.6% | growth [8]: 45.1% | growth [9]: 35.6% | growth [10]: 46.9% | growth [11]: -21.3% (active) | growth [12]: 35.8% | growth [13]: 69.9% | growth [14]: 111% | growth [15]: 81.2% | growth [16]: 97.1% | growth [17]: 89.1% | growth [18]: 74.6% | growth [19]: 68% | growth [20]: 83.3%

Fc1ccc(C2CC(c3cccc(Nc4ccncc4)c3)=NN2c2ccccc2)cc1 (stereo unspecified)
growth [1]: 90.2% | growth [2]: 90.1% | growth [3]: 75.8% | growth [4]: 62.8% | growth [5]: 80.3% | growth [6]: 75.3% | growth [7]: 48.1% | growth [8]: 85.2% | growth [9]: 32.4% | growth [10]: 5.35% (active) | growth [11]: 2.49% (active) | growth [12]: 1.2% (active) | growth [13]: 55.1% | growth [14]: 85.3% | growth [15]: 51.9% | growth [16]: 70.8% | growth [17]: 44% | growth [18]: 64% | growth [19]: 73.1% | growth [20]: 73%
